KCNH2 3.1 inh: inhibitors of human KCNH2 3.1 potassium channel isoform; AID 720553; hit rate 0.95% among 340,000; activity change, % (tested at about 1.8 µM); U2OS KCNH2 3.1, thallium flux FluxOr; active compounds read low;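 active = maximum activity change below -70%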;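 also: thallium influx rate constant from kinetic fluorescence after stimulation buffer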
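FluxOr-based Tl+ influx in U2OS cells transduced with KCNH2 3.1 virus; rate constants normalized to DMSO controls.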
RXFP1 agonist: agonists of human relaxin receptor RXFP1; AID 2676; hit rate 0.3% among 370,000; HEK293T-RXFP1 cAMP TR-FRET, 30 min; response scale: percent of porcine relaxin response, buffer zero; Q9HBX9; Potency, µM (highest dose often 57.5 µM), inactives show top-dose activation, most hits filed as activators; active = well fitted activation curve with a large enough effect; also: potency is read from the fitted curve at half-maximal effect; nearly all actives have a fitted effect of over 60% in size
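cAMP rise read by TR-FRET after 30 min, 37C compound exposure (up to 58 uM) in RXFP1-transfected HEK293 cells with Ro 20174 present. EC50 from Hill-equation fits, with 29 nM porcine relaxin as 100% and buffer as basal.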
hERG WT inh: inhibitors of human wildtype KCNH2 potassium channel; Q12809; U2OS, BacMam KCNH2, thallium flux FluxOr; active compounds read low; activity change, % at 1.84 µM; hit rate 0.37% among 340,000; AID 720551;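 active = maximum activity change below -70%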
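U2OS cells transduced with wild-type KCNH2 virus are loaded with FluxOr dye for 45 min, and thallium flux is measured in kinetic reads before and after stimulation buffer. Rate constants are normalized to DMSO controls.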
RXFP1 antagonist: RXFP1 (human) relaxin receptor antagonism; hit rate 0.59% among 350,000; Q9HBX9; activity change, negative = inhibition, % at 57.5 µM; HEK293-RXFP1, relaxin-stimulated cAMP HTRF, 30 min; active compounds read low;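 active = activity change of -60% or lower, but not beyond a set lower limit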
Akt phos inh: inhibitors of Akt phosphorylation | Neuro2A IGF-stimulated pAkt S473 HTRF, 20 min; active compounds read low | activity change, % for hits at 50 µM | hit rate 0.32% among 360,000; in the data active = activity change below about -80%
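Single-point screen (50 µM final compound) in Neuro2A cells stimulated 20 min with 6 nM IGF at 37 deg C. After lysis, Ser473-phosphorylated Akt read by HTRF (ex 330 nm, em 615/665 nm) as the 665/615 ratio.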
* marks the source's active call; other numbers are inactive results; i = inactive; ? = inconclusive; . = no result given. Only some compounds are listed: those with a hit (about 1.7% of all), similar ones and a draw of the others. % is scaled to controls: 0 for no effect and ±100 for the full control effect.

SMILES | KCNH2 3.1 inh | RXFP1 agonist | hERG WT inh | RXFP1 antagonist | Akt phos inh
CC1(C)Cc2c(sc3c2c(=N)n(Cc2ccco2)c(=O)n3CC(=O)Nc2cccc(Cl)c2)CO1 | 10.5 | -1.1% | -3.8 | -13.5 | -122.3%*
COC(=O)C1=C(C)N=C2SC(C#N)=C(N)N2C1c1cccc(OC)c1 (stereo not drawn) | -1.4 | 2.4% | -9.0 | 4.6 | -114.7%*
CCOCCn1c(SCCc2ccccc2)nc2c1c(=O)[nH]c(=O)n2C | -5.8 | 0.2% | 0.8 | -0.4 | i
CC(C)c1csc(CN2CCC(CCC(=O)NCC3CCCO3)CC2)n1 (stereo not drawn) | 6.1 | 0.7% | 11.0 | -4.0 | i
O=C(N/N=C/c1cc(Br)c(Br)o1)c1cc2ccccc2o1 | 0.7 | 2.7% | 3.2 | -63.3* | i
Cc1nnc(NC(=O)c2ccc(S(=O)(=O)N(C)Cc3ccccc3)cc2)o1 | -2.3 | 1.0% | -14.3 | 16.2 | i
Cc1cccc(N=Cc2cc(Br)cc(Cl)c2O)c1 | -9.3 | 9.0% | -0.1 | -63.6* | i
COCC(=O)Nc1ccc(Br)cc1C | 8.6 | 0.4% | -7.7 | -6.2 | i
CC(=O)c1cn(CC(=O)Nc2c(C)cccc2C)c2ccccc12 | 11.8 | 0.8% | 1.3 | 1.3 | i
Cc1ccc(S(=O)(=O)NC(N)=NCCc2ccc(Cl)cc2)cc1 | 3.9 | 2.4% | 1.0 | -12.3 | i
O=C1CC(c2cccc(Cl)c2)Cc2nc(N3CCN(c4ccccc4)CC3)ncc21 (stereo not drawn) | 2.1 | 24.7% | 1.9 | 2.3 | -96.6%*
NS(=O)(=O)c1ccc(CCNC(=O)C2CCCN(S(=O)(=O)c3cccnc3)C2)cc1 (stereo not drawn) | 1.7 | 0.1% | -8.2 | -3.6 | i
N=c1sccn1CC(=O)N1N=C(c2ccc(Cl)cc2)CC1c1ccco1 (stereo not drawn) | -86.4* | -1.2% | 14.3 | -11.7 | i
COc1ccc(-n2nc3c(c2NC(=O)c2c(F)cccc2Cl)CS(=O)C3)cc1 (stereo not drawn) | -78.0* | -1.2% | -4.1 | . | i
CC(C)N(CCNCC(O)COc1ccc(C(C)(C)c2ccccc2)cc1)C(C)C (stereo not drawn) | ? | 2.4% | -95.7* | -11.7 | i
COc1cc(CNc2nc3ccccc3n2C)cc(OC)c1OC | 0.0 | 1.7% | 19.2 | 19.7 | i
CCOC(=O)Cc1c(C)c2c(C)nn(-c3ccccc3)c2oc1=O | 1.2 | 2.4% | -0.9 | 2.4 | -103.1%*
Cc1c(-c2ccccc2)oc2c(C(=O)N3CCN(c4ccc([N+](=O)[O-])cc4)CC3)cccc2c1=O | -70.8* | -0.5% | -103.1* | -8.4 | i

High-throughput results (PubChem)
